# The list is a sample of the results.
# aSyn UTR act – Activators working through SNCA 5'UTR binding (MLPCN). alpha-synuclein 5'UTR reporter, activators screen. activity score, % (tested at 7.5 µM), hits read low. actives 7.1% (n = 300,000). AID 1814; in the data active = activity score below about -60%
# A number is an active result; - = inactive.
SMILES,aSyn UTR act
COc1ccc(N(C(=O)c2cc3ccccc3oc2=O)C2C=CS(=O)(=O)C2)cc1 (configuration not stated),-61.8
C/C(=N/NS(=O)(=O)c1ccc(F)cc1)c1ccc(NC(=O)c2ccc(C)o2)cc1,-71.9
COc1ccc(/C(N)=N/OC(=O)CSc2ccccc2)cc1,-162.4
COC(=O)c1ccc(COc2ccc(/C=N/N3CCN(C)CC3)cc2)cc1,-127
Cc1cccc(C(=O)Nc2nnc(SCC(=O)NCc3ccco3)s2)c1,-101
C[n+]1cn(/N=C/c2ccccc2)c2ccccc21,-86.9
CC(C)N(C(C)C)S(=O)(=O)c1ccc(N2CCc3ccccc3C2)nc1,-150
Cc1c(CC(=O)N[C@H](C(=O)O)C(C)C)c(=O)oc2cc3c(cc12)CCC(C)(C)O3,-110
CCc1noc(C)c1C(=O)Nc1nc(-c2cccs2)cs1,-66.0
Cc1ccc(CC(=O)Nc2ccc(Cl)cn2)cc1,-101
CC(=O)Nc1ccc(/C=C/c2nc3ccccc3o2)cc1,-127.8
COc1ccc(-c2cc(COc3ccccc3)on2)cc1,-132.0
CCOC(=O)c1cnc(NCc2ccccc2)nc1C,-73.1
Cc1ccc(C)c(/C=N/Nc2ccccn2)c1,-139.2
Fc1ccc(F)c(NC(=S)NCCc2ccccc2)c1,-93
CCOC(=O)c1[nH]c2ccccc2c1NC(=S)Nc1cc(C)ccc1C,-87.9
O=C(N=C1c2ccccc2CN1c1ccc(F)c(F)c1)c1cccnc1,-84
CCC(=O)Nc1ccc2oc(-c3cccnc3)nc2c1,-101
O=C(Nc1ccc(Cl)c(Cl)c1)Nc1ccccn1,-177.7
Fc1ccc(/C=N/NC2=Nc3cccc4cccc2c34)cc1,-294
Cc1ccc(-c2nc(C#N)c(NCCc3ccccn3)o2)cc1,-151.3
O=C(/C=C/Nc1ccc(Nc2ccccc2)cc1)c1cccs1,-170
CN1CCN(/N=C/c2ccc(OCc3ccccc3)cc2)CC1,-73
O=C(NC1CC1)c1c(O)c2ccccc2[nH]c1=O,-67.9
Cc1ccc(C)c(NC(=S)c2ccc3ccccc3n2)c1,-288
SMILES,aSyn UTR act
CCN1CCN(c2ccc(NC(=O)c3ccc4c(c3)OCO4)cc2)CC1,-123
Cn1/c(=N/N=C/c2ccc(N3CCOCC3)cc2)sc2ccccc21,-65.2
N/C(=N\OC(=O)c1ccc2ccccc2c1)c1ccccn1,-
Cc1cc(/C=N/Nc2ccc([N+](=O)[O-])cn2)c(C)n1-c1ccccc1,-136.6
O=C(NC(=S)NNC(=O)[C@H]1C[C@@H]1c1ccccc1)c1cccc(F)c1,-
CC(=O)Nc1ccc(-c2csc(NC(=O)c3ccc(C)o3)n2)cc1,-83.3
Cc1ccnc(NC(=S)NC(=O)c2cncc(Br)c2)c1,-81
Cc1cccc(NC(=S)N=Nc2c(O)n(C)c3ccc(S(=O)(=O)N4CCOCC4)cc23)c1,-
O=S(=O)(/N=C(/NC(=S)Nc1ccccc1)c1ccccc1)c1ccc(Cl)cc1,-99
O=C(Nc1ccc(Cl)c(Cl)c1)N1CC=CCC1,-121.6
Fc1cccc(CSc2ccc(-c3ccco3)nn2)c1,-176
CC(=O)c1cccc(NC(=O)N2CCc3ccccc3C2)c1,-171.2
Cc1ccc(N/N=C(\C#N)C(=N)N2CCOCC2)cc1,-141
O=C1CCCN1CCCNc1ncnc2c1cnn2-c1ccc(Cl)cc1,-152
Cc1ccc(NC(=O)Nc2cccc([N+](=O)[O-])c2)nc1,-112.8
CCOC(=O)c1c(-c2ccc(-c3ccccc3)cc2)csc1NC(=O)CNCCN(C)C,-
Cc1ccc(F)cc1NC(=O)c1sc2ncn(CC(=O)N3CCN(c4ccccn4)CC3)c(=O)c2c1C,-89
S=C(Nc1ccccc1)Nc1ccc(OCc2ccc(Cl)cc2Cl)cc1,-
CCOC(=O)c1ccc(Nc2nc(C)cc(C)n2)cc1,-104
Oc1ccc(-c2csc(Nc3ncccn3)n2)cc1O,-178
CNC(=S)N/N=C/c1ccc2c(c1)OCCO2,-72.6
Cc1ccc(SCCSc2nc(C)cc(=O)[nH]2)cc1,-133
CC(C)CC(=O)Nc1ccc(C(=O)Nc2cccc(O)c2)cc1,-150.8
CCOc1ccc(-c2csc(Cn3c(CN4CCN(C)CC4)nc4ccccc4c3=O)n2)cc1,-66
Cc1cc(C)n(CC(=O)NC2CCCc3c2cnn3-c2ccc(C)c(C)c2)n1 (configuration not stated),-84
SMILES,aSyn UTR act
Cc1ccc(O)c(-n2nc3ccccc3n2)c1,-134.3
COc1ccc(OCCC(=O)N2CCCCC2)cc1,-63
CCOC(=O)c1c(C)[nH]c(C(=O)NNC(=O)c2ccccc2)c1C,-67
Cc1ccc(OCC(=O)O/N=C(\N)c2ccncc2)c(C)c1,-182
O=C(O)c1ccc(COc2ccc3ccccc3c2)o1,-157
O=C(Nc1nsc(-c2ccccc2)n1)c1ccc(F)cc1,-166
CC(=O)c1cccc(NC(=O)c2ccc(Br)o2)c1,-71
CN(C)c1ccc(Nc2ccc([N+](=O)[O-])cn2)cc1,-162
O=c1[nH]c(=O)c2nc3c4ccccc4c4ccccc4c3nc2[nH]1,-70
Oc1ccccc1N=Cc1sc2ccccc2c1Cl,-103.9
Cc1ccccc1-c1nc(Cc2ccccc2)no1,-129
CN(Cc1ccsc1)C(=O)CCc1nnc(CCCc2ccccc2)o1,-119
CCOc1ccc(/C=C2\CCC(C3CCCC3)C2=O)cc1 (configuration not stated),-229
Cc1ccc(C(=O)Nc2cc3ccccc3oc2=O)cc1,-
CCC(=O)c1ccc(N2CCCCCC2)c(F)c1,-133
CC(=O)N(C1=C(Cl)C(=O)c2ccccc2C1=O)C1CCCCC1,-
Cc1cc(/C=C2/C(=O)NN(c3ccccc3)C2=O)c(C)n1-c1cccc(O)c1,-74
CC(=O)c1sc(NCc2ccc(C)cc2)nc1C,-168
Cc1ccc(-n2[nH]c(C)c(C=NCc3ccncc3)c2=O)cc1,-65
Cc1cccc(NC(=S)NNC(=O)c2csc(C(C)C)c2)c1,-211
Cc1cc(C(=O)Nc2nc3ccc(S(C)(=O)=O)cc3s2)c(C)o1,-108
CCn1c2ccccc2c2cc(NC(=O)C(=O)N3CCOCC3)ccc21,-63.5
O=C(NCCc1ccc(F)cc1)c1cccs1,-138.5
C=CCNc1nc(N)c([N+](=O)[O-])c(Nc2ccccc2OC)n1,-
CC(=O)c1ccc(NC(=O)Oc2ccccc2)cc1,-63
SMILES,aSyn UTR act
COc1ccc2c(c1OC)C(=O)N1c3ccccc3SC21 (configuration not stated),-142
O=C(c1cc2ccccc2oc1=O)N1CCOCC1,-123.9
CC(C)c1cc2cc3ccc(=O)oc3cc2o1,-96
O=C(NCCc1ccc(F)cc1)c1ccc2c(=O)n3c(nc2c1)CCC3,-71
CCn1c(C)nc2cc(C(=O)NNC(=S)Nc3ccc(F)cc3)ccc21,-126
O=C(Nc1cccnc1)c1cc2c(ccc3ccccc32)o1,-104
c1coc(-c2nnc(NC3=NCCC3)o2)c1,-70
COc1cccc(-c2nn(C)c3sc(C(=O)NCCCN(C)Cc4ccccc4)cc23)c1,-76
O=C(O)c1ccc2oc(SCC(=O)N3CCCCC3)nc2c1,-88
COc1ccc(-c2ccc3oc(-c4ccsc4)cc3c2)cc1,-140
O=C(Nc1ccc(F)cc1)N1CCc2ccccc2C1,-203
COc1ccccc1NC(=O)Nc1ccc(F)c(F)c1,-66
CCOC(=O)c1cc2cc(OC)ccc2[nH]1,-147.2
Cc1cccc(/C(N)=N/OC(=O)CCC2CCCCC2)c1,-108.7
Cc1cc(=O)[nH]c2nnc(-c3ccc(Br)cc3)n12,-62.3
